Test in all cases: NCI-60 one-dose screen, 48 h (100 = growth as untreated, 0 = no growth, -100 = all killed)
Holding throughout (conditions): 10 µM unless noted

Assay [1] has as its system NCI-H23 lung.
The subject of assay [2] is NCI-H226 lung.
Assay [3] concerns NCI-H322M lung.
For assay [4], the system named is HOP-62 NSCLC.
In assay [5] the test system is NCI-H460 lung.
In assay [6] the test system is HOP-92 NSCLC.
For assay [7], the system named is NCI-H522 lung.
The test system of assay [8] is A549/ATCC NSCLC.
For assay [9], the system named is 786-0 renal.
The test system of assay [10] is COLO 205 colon.

The panel holds about 83,000 compounds, 20% with a hit somewhere; the sample as a whole holds those more often.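 Negative percent growth values reflect cell death: -40 means 40% of the cells present at the start died, and -100 means all died.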 Unmarked numbers belong to inactive results. Activity calls are given as the source filed them. Rule for the calls: active = growth percent below 10; inactive = the rest.

Turning to `CCOC(=O)c1sc(Nc2ccc(Cl)cc2)nc1C`, the growth in assay [1] is 19.3%; in assay [2] it was 21.9%; in [3], 53.4%; in assay [4], 28.3%; in [5], 19.3%; in assay [6], -20.9% (active). Besides, the growth in assay [7] was -14.4% (active); in [8] it was 15.2%; in assay [9], 25%.
On to `N#Cc1nnn(-c2ccc(S(N)(=O)=O)cc2)c1NC(=O)CCl`, for which the growth in assay [1] was 100%; in assay [2], 95.5%; in assay [3], 93.4%; in assay [4] it was 92.2%; in assay [5] it was 104%; in [6], 96.1%. Moreover, the growth in assay [7] was 95%; in assay [8], 92.9%; in assay [9], 98%.
Take `CCOc1cc2ncc(C#N)c(Nc3ccc(OCc4cccc(F)c4)c(Cl)c3)c2cc1NC(=O)CCCCC1CCSS1` (stereo not drawn): the growth in assay [1] was 101%; in assay [2] it was 88.9%; in assay [3], 90.8%; in assay [4], 94.4%; in assay [5], 98%; in assay [6], 78.9%. For the same molecule, the growth in assay [7] was 66.4%; in assay [8], 73.6%; in [9], 89.1%; in assay [10], 103%.
As to `CCOC(=O)c1c(CN2CCN(C)CC2)nc2ccc(Cl)cc2c1-c1ccccc1`, the growth in assay [1] is 74.7%; in [2], 103%; in assay [3], 108%; in assay [4], 70.8%; in assay [5] it was 59.5%; in assay [6], 30.8%. In addition, the growth in [7] is 65.8%; in [8], 67.2%; in [9], 57.5%.
As to `CCCOc1cc2ccccc2cc1C(=O)Nc1nc(NC)c2c(ccc3nccc32)[nH]1`, the growth in assay [1] is -64.8% (active); in assay [2] it was -59.3% (active); in assay [3] it was -65.9% (active); in assay [4], -73.1% (active); in assay [5] it was -78.3% (active); in [6], -61.2% (active). The growth in [7] is -74.5% (active); in assay [8], -74.8% (active); in assay [9], -72.9% (active).
Take `Oc1cccc(-c2nc(N3CCOCC3)c3c4c(sc3n2)CCCC4)c1`: the growth in [1] was 56.3%; in assay [2] it was 61.1%; in [3], 56%; in assay [4], 62%; in [5], 44.1%; in assay [6], 11.2%. Also, the growth was 42.2% in [7], 51.7% in [8] and 96.7% in assay [9].
Consider `CC[N+](CC)=c1sc2c(s1)C(c1ccc(Cl)cc1)Oc1ccc(Cl)cc1-2` (stereo not drawn), for which the growth in assay [1] was 6.45% (active); in [2], 52.1%; in assay [3] it was 16.8%; in [4], 12.4%; in assay [5] it was -29.6% (active); in assay [6], -18% (active). Also, the growth in assay [7] was -12.9% (active); in [8], 7.61% (active); in assay [9], 30.7%.
`CC(=O)c1cc2c(N)c(C(=O)Nc3cccc(F)c3C)sc2nc1C`: the growth in assay [1] was 94.2%; in assay [2], 88%; in [3] it was 95.7%; in assay [4], 73.8%; in assay [5], 83.1%; in [6], 73.1%. Also, the growth in assay [7] is 82.1%; in [8], 56.5%; in assay [9] it was 92.1%.
As for `O=C1/C(=C/c2ccccc2)SC(=S)N1CCc1ccc(O)cc1`, the growth is 98% in assay [1]; 90.2% in assay [2]; 97.1% in assay [3]; 94% in assay [4]; 99.4% in assay [5]; 79.9% in assay [6]. Further, the growth in [7] was 54.8%; in assay [8], 93.6%; in [9], 89.5%; in [10], 108%.
Turning to `NC(=NCCCOc1ccc(Cl)cc1)Nc1ccc(Cl)cc1`, the growth in assay [1] was 23.4%; in assay [2] it was 107%; in assay [3], 31.8%; in [4] it was 33.9%; in [5], 48%; in [6] it was 21.6%. For the same molecule, the figures for the growth in assay [7], in assay [8] and in assay [9] were 27.8%, 24.1% and 58.4%, respectively.
In the case of `COC(=O)c1ccc(NC(=O)c2ccc(-c3cccc([N+](=O)[O-])c3)o2)cc1`, the growth is 87.3% in assay [1]; 73.9% in assay [2]; 94.3% in [3]; 107% in assay [4]; 101% in assay [5]; 94.6% in assay [6]. Moreover, the figures for the growth in assay [7], in assay [8] and in assay [9] were 94.2%, 108% and 103%, respectively.
In the case of `O=C(O)c1c(=O)cccc2ssc12`, the growth in assay [1] was 0.447% (active); in assay [2], -14.8% (active); in [3] it was 62.1%; in [4], -45.5% (active); in assay [5] it was 1.81% (active); in assay [6] it was -0.323% (active). Besides, the growth in [7] is -0.415% (active); in assay [8], -51% (active); in assay [9], -10.1% (active).
`COc1cc(/C=C/C(=O)Nc2cccnc2Nc2ccc(F)cc2)cc(OC)c1OC`: the growth in assay [1] is 99.6%; in [2], 99%; in assay [3], 107%; in [4] it was 103%; in [5], 112%; in assay [6], 74.8%. Further, the growth in assay [7] was 48.9%; in assay [8], 70.1%; in assay [9], 92.8%.
Regarding `COc1ccc(/C=C/C(=O)c2cc(O)ccc2O)cc1`, the growth was 95.8% in [1]; 94.5% in [2]; 111% in assay [3]; 114% in [4]; 96.6% in assay [5]; 70.6% in assay [6]. Also, the growth in [7] was -23.6% (active); in [8], 78.6%; in assay [9] it was 96.5%.
For the molecule `Fc1ccc(CNc2cccc3[nH]c(C(F)(F)F)nc23)cc1`, the growth in [1] is 99.1%; in assay [2], 93.1%; in assay [3] it was 104%; in assay [4], 80.3%; in assay [5], 83%; in [6], -9.4% (active). Moreover, the growth in assay [7] was 79.7%; in assay [8] it was 89.2%; in [9], 110%.
For the molecule `COc1ccc(-c2cc(C(=O)N=Nc3c(O)[nH]c4ccc(Br)cc34)no2)cc1`, the growth in assay [1] is 87%; in assay [2] it was 86.3%; in assay [3], 99%; in [4], 90.5%; in assay [5], 101%; in assay [6], 96.7%. Also, the growth is 83.2% in assay [7], 103% in [8] and 105% in assay [9].
`Cn1ccnc1C(=O)/C=C/c1ccc(CC(=O)Nc2ccccc2)cc1`: the growth is 18.9% in assay [1]; 47% in assay [2]; 2.66% (active) in assay [3]; 6.23% (active) in assay [4]; -19% (active) in [5]; 26.6% in assay [6]. In addition, the results for the growth in [7], in [8] and in assay [9] were 12.8%, 5.36% (active) and 18.6%, respectively.
Turning to `CC(C)(CCCN=C(N)Nc1ccc(Cl)cc1)c1ccc(F)cc1`, the growth in [1] was 55.6%; in assay [2], 95.6%; in assay [3], 70.9%; in assay [4], 69.2%; in assay [5] it was 46.1%; in assay [6], 28%. The growth in assay [7] was 62%; in [8] it was 79.6%; in assay [9], 73.4%.
Take `Nc1ccc(-c2cc3c(Nc4ccc(Oc5cccc(C(F)(F)F)c5)c(Cl)c4)ncnc3s2)cc1`: the growth in assay [1] was 69.6%; in [2], 69%; in assay [3], 61.9%; in assay [4] it was 90.2%; in assay [5], 69.5%; in assay [6], 87.8%. Further, the growth in [7] is 53.6%; in assay [8] it was 51.4%; in assay [9] it was 73.9%.
Turning to `O=S(=O)(Nc1ccc(Cl)c(F)c1)c1ccc(-c2cnc(C3CC3)o2)cc1`, the growth in assay [1] is 25.2%; in assay [2] it was 58.6%; in assay [3], 39.7%; in [4], 32.5%; in [5], 13.5%; in assay [6], 42%. Besides, the growth in assay [7] is -15.8% (active); in assay [8], 30.1%; in assay [9], 42.6%.
`COc1cc2nc(N3CCCC3)nc(NCC3CCCCC3)c2cc1OC`: the growth in assay [1] was 57.3%; in assay [2], 80.1%; in assay [3], 50.1%; in assay [4] it was 74.7%; in assay [5] it was -45% (active); in assay [6], -16.9% (active). Besides, the values for the growth in assay [7], in assay [8] and in [9] were -57.2% (active), 6.9% (active) and -82.5% (active), respectively.
With `COc1ccc(-n2nc(C)c3c(Nc4ccc(NC(=O)Nc5ccc(Cl)c(C(F)(F)F)c5)cc4)ncnc32)cc1`, the growth is -7.74% (active) in assay [1]; 10.7% in assay [2]; 9.35% (active) in [3]; -15.3% (active) in assay [4]; 0.651% (active) in assay [5]; -18.9% (active) in assay [6]. Moreover, the figures for the growth in assay [7], in assay [8] and in assay [9] were -18.4% (active), 6.97% (active) and -25.5% (active), respectively.
In the case of `COc1ccc(-c2nc3cc(C(=O)Nc4cc(OC)c(OC)c(OC)c4)ccc3n2C2CCCCC2)cc1`, the growth in assay [1] is 93.6%; in [2], 86.9%; in assay [3], 97.9%; in assay [4], 105%; in assay [5], 99.7%; in [6] it was 72.7%. The values for the growth in assay [7], in assay [8] and in assay [9] were 77.2%, 98.6% and 107%, respectively.
On to `Cn1cc(-c2nonc2-c2cn(C)c3ccc(F)cc23)c2ccccc21`, for which the growth is 23.2% in assay [1]; 5.33% (active) in assay [2]; 40.2% in assay [3]; 33.1% in assay [4]; 7.52% (active) in assay [5]; 54.6% in [6]. In addition, the growth in assay [7] was -8.4% (active); in assay [8] it was 24.5%; in assay [9], 34.3%.
Take `CCn1c(O)c(/C=N/NC(=O)C(C)c2ccc(CC(C)C)cc2)sc1=S` (stereo not drawn): the growth in [1] was 39.2%; in [2] it was 31.1%; in [3], 37.6%; in assay [4], 22.9%; in [5] it was 7.24% (active); in [6], 39.9%. In addition, the growth in assay [7] is -11.6% (active); in [8], 21.8%; in assay [9], 17.8%.
For the molecule `CC(C)(C)c1cc(C(C)(C)C)cc(S(=O)(=O)Nc2cc3ccccc3cc2C(=O)NCCN)c1`, the growth in assay [1] is 85.7%; in [2] it was 73.8%; in assay [3], 64.2%; in [4], 83.1%; in assay [5], -20.3% (active); in assay [6] it was 50%. In addition, the growth in [7] is 48%; in assay [8], 38.6%; in assay [9], 86.3%.
For `Cn1c(NCCc2ccc(O)c(O)c2)nc2c1c(=O)n(Cc1ccc(Br)cc1)c(=O)n2C`, the growth was 86.4% in [1]; 84.1% in assay [2]; 87.8% in assay [3]; 108% in assay [4]; 94.3% in [5]; 61.1% in assay [6]. Besides, the figures for the growth in [7], in [8] and in [9] were -26.6% (active), 83.9% and 82%, respectively.
With `NC(=NCCCOc1ccc(Cl)cc1)Nc1ccc(C(F)(F)F)cc1`, the growth is 33.4% in assay [1]; 97.5% in assay [2]; 34.9% in [3]; 48.3% in assay [4]; 18.4% in [5]; 20.9% in assay [6]. Moreover, the growth in assay [7] is 42.5%; in assay [8], 49.4%; in assay [9], 53.4%.
Turning to `CCN1CCN(c2nc(NCCCNc3ccnc4cc(Cl)ccc34)c3ccccc3n2)CC1`, the growth in [1] is 64.3%; in assay [2] it was 60.4%; in [3], 45.4%; in assay [4], 32.4%; in [5], 16.3%; in assay [6] it was 64.9%. Moreover, the growth was -21.5% (active) in assay [7], 18.8% in assay [8] and 30.7% in assay [9].
